D1 agonist: agonists of human D1 dopamine receptor. P21728. HEK293 T-REx D1 cells, calcium flux, agonist mode. AID 504660. 360,000 tested, 1% active. activation, % at 2 µM; also: 0% is about no effect
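Inducible HEK293 T-REx D1 cells, force-coupled to calcium signalling, were plated at 4000 cells/well with tetracycline and held overnight at 30 C. After no-wash calcium dye loading, compound-evoked calcium rise over 180 s flagged agonists.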
D1 potentiator: human D1 dopamine receptor positive modulation | HEK293 TREx D1 cells, calcium flux, dopamine EC20 potentiation | potentiation, % at 10 µM | 360,000 tested, 0.036% active; in the data active = potentiation above about 30%; also: 0% is about no effect
D1 antag: human D1 dopamine receptor antagonism; P21728; HEK293 TREx D1 cells, calcium flux, dopamine EC80; active compounds read low; activity change, negative = inhibition, % at 10 µM; 360,000 tested, 3.2% active; in the data active = activity change below about -30%; also: % is scaled to controls: 0 for no effect and ±100 for the full control effect
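Inducible Hek293 Trex D1 cells (tetracycline, overnight, 30 C). Calcium dye 30–90 min RT. Antagonist mode: EC80 dopamine added after 180 s compound read.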
TRHR enhancer: TRH receptor (human) allosteric enhancement | TRHR cells, fluo-8 calcium fluorescence, EC20 TRH enhancement | 360,000 tested, 0.66% active | enhancement, % at 2 µM | P34981; in the data active = enhancement above about 30%; also: 0% is about no effect
Target sequence (P34981 whole entry, looked up): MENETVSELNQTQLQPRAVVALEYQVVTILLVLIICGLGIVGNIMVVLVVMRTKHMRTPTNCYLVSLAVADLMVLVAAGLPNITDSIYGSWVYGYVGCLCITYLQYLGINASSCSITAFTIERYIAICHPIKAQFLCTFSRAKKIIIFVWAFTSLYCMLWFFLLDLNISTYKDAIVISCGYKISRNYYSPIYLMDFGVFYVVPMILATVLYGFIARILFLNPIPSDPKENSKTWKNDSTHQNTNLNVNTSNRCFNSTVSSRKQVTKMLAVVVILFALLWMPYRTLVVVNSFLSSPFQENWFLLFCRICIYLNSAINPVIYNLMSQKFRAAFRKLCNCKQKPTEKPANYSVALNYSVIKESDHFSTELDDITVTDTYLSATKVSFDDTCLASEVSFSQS
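Enhancer read-out: after compound pinning and an initial kinetic agonist-mode read, an EC20 of TRH (10 nM final) was injected and fluo-8 calcium signal (Ex 480/Em 530) followed at 1 s/cycle for 100 cycles in TRHR-expressing cells.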
TRHR ag: TRH receptor (human) agonism. P34981. TRHR cells, calcium flux fluo-8, FDSS agonist mode. activation, % at 2 µM. 360,000 tested, 0.18% active; also: 0% is about no effect
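In this calcium-flux screen, cells bearing human TRHR are dye-loaded with fluo-8, baselined for 10 cycles, then exposed to library compounds; positive kinetic calcium responses during the agonist phase mark hits, with TRH as control.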
Active calls of the source: *; . = no result shown; ! = repeats disagree. Sampled rows, rich in hits. Any-hit rate of the full collection: about 4.6%. Rule as the data show it, unless noted: active = activation above about 30%; inactive = the rest.

SMILES	D1 agonist	D1 potentiator	D1 antag	TRHR enhancer	TRHR ag
CC(C)CC(C(=O)O)C(C)CC(=O)Nc1ccn(-c2ccccc2)n1 (stereo unspecified)	2	-1	-13	-1	0
COC(=O)c1ccc(CSc2nc3ccncc3n2Cc2ccc(F)cc2)cc1	1	1	4	2	0
O=C(NCCn1ccc2ccccc21)c1ccc(Cl)cc1	0	-4	-34*	0	0
CCCN1C(=O)/C(=C/c2ccncc2)SC1=S	0	-2	-5	-1	-1
CCOC(=O)N1CCN(C(=O)c2ccc3c(c2)ncn3C2CCCC2)CC1	1	-5	-12	34*	-1
CC1(c2ccc(OC(F)F)cc2)NC(=O)N(CC(=O)Nc2cccc(F)c2)C1=O (stereo unspecified)	60*	-6	-61*	1	12
N#Cc1c(-c2ccccc2Cl)cc(C2CC2)nc1N	99*	7	21	24	13
Cc1cc(C)cc(OCc2nc(-c3cccnc3)no2)c1	3	-1	-30*	-8	0
Cc1cc(C)nc(/N=C(\N)Nc2cccc([N+](=O)[O-])c2)n1	34*	-5	-7	3	-1
Cc1cc(OC(C)C(=O)NCC2CCC(C(=O)O)CC2)c2c(C)cc(=O)oc2c1 (stereo unspecified)	2	0	16	-2	0
COCCCN1CN=C(NS(=O)(=O)c2ccc(NC(C)=O)cc2)NC1	1	-2	3	4	-3
O=C(OCn1nnc2ccccc2c1=O)c1ccco1	-1	7	5	2	0
CCCNC(=O)Cn1nc(-c2ccc(C)c(C)c2)c2cnc3ccc(OC)cc3c21	1	-3	-4	14	-1
COc1ccc(C(=O)N(C)CC2CCN(CCc3cccc(C(F)(F)F)c3)CC2)cc1C	11	-2	-49*	1	-1
O/N=C/c1ccc(OCc2ccccc2)c(Br)c1	2	1	-33*	3	-1
Cc1ccc(C)c(OCCC(=O)OCC(=O)Nc2ccc(C)c(S(=O)(=O)N3CCCCC3)c2)c1	14	-16	-32*	-8	2
Cc1cccc(NC(=O)CSc2nc(-c3cccs3)cc(C(F)(F)F)c2C#N)c1C	49*	-2	0	-2	14
Cc1ccccc1OCCSc1nc2ccc(NC(=O)c3ccccc3)cc2s1	17	-2	-33*	15	-2
CCOC(=O)c1ccc(NC(=O)Nc2cc(C)on2)cc1	27	-4	-32*	3	-1
CCOC(=O)N1CCC(NC(=O)c2cnn3c2NC(c2ccco2)CC3C(F)(F)F)CC1 (stereo unspecified)	2	-8	-2	32*	-1
O=C(C1COc2ccccc2O1)N1CCN(c2nc3ccc(F)cc3s2)CC1 (stereo unspecified)	1	2	.	-9	0
O=S(=O)(c1cccc(NC(=S)N2CCN(c3ccc(F)cc3)CC2)c1)C(F)F	6	-14	-35*	5	0
CCOc1ccc(NC(=O)CSc2oc(-c3cccs3)nc2S(=O)(=O)c2ccc(Cl)cc2)cc1	5	-1	-18	-1	0
CCc1noc(N)c1C(=O)Nc1ccc(Cl)cc1	-1	-5	-1	2	0
CCOC(=O)c1cc(-c2ccccc2)n(CC(=O)O)c1C	2	1	-9	5	-1
SMILES	D1 agonist	D1 potentiator	D1 antag	TRHR enhancer	TRHR ag
Cc1ccc(CN(C(=O)COc2ccccc2[N+](=O)[O-])c2ccccn2)cc1	-1	-1	-8	-4	-1
N/C(=N\OC(=O)COc1ccc2ccccc2c1)c1ccccn1	7	-5	-53*	2	1
CC1CN(c2ccc([N+](=O)[O-])nc2)CC(C)O1 (stereo unspecified)	1	-4	-35*	0	0
Cc1cc2c(s1)c1cnn(Cc3c(F)ccc(F)c3Cl)c(=O)c1n2C	7	5	5	2	1
CCCCOc1ccc(/C(O)=C2/C(=O)C(=O)N(Cc3cccnc3)C2c2ccncc2)c(C)c1 (stereo unspecified)	0	-1	-56*	13	1
COc1ccccc1N1CCN(CCCNC(=O)Cn2ncc3c([nH]c4ccccc43)c2=O)CC1	0	-13	-30	32*!	0

Assay outcomes from PubChem BioAssay.
